Test results as given in PubChem BioAssay (NCATS).
Values joined by “and” are separate entries in the source; they are usually repeats but may differ in a detail not shown here. Equal values may be shown once. Inconclusive results are not listed. Entries that show only a call come without a potency. Active and inactive are the calls of the source. Unless noted, the call rests on the fitted dose curve; in most records, active means well fitted curve in the direction sought with a large enough effect; inconclusive means small, poorly fitted or top-dose-only effect, or another doubt; inactive means no such curve, though single readings can be large; an effect the other way counts as inactive or inconclusive.

How the values were obtained:
[1] = AP1 Signaling Pathway (AID 357; active means well fitted curve in either direction with a large enough effect, not every such curve was filed as active;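 further: ME-180 reporter cells stimulated with EGF at its EC50 level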)
How it was run: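 Cells are seeded overnight, exposed to compound titrations and an EC50 level of EGF for 5 hours at 37 °C, then loaded with CCF4 dye for 2.5 hours. Beta-lactamase activity under the AP-1 element is read as a blue/green ratio.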

[2] = Stat Signaling Pathway (AID 446; active means well fitted curve in either direction with a large enough effect, not every such curve was filed as active;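 further: ME-180 cervical cancer cells given 40 pM IL-6 alongside compound; SIE-controlled beta-lactamase reporter measured as 460/530 nm FRET emission ratio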)
How it was run: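 FRET read-out (405 nm excitation, 460/530 nm emission) of a beta-lactamase reporter under a STAT-inducible element in ME-180 cervical carcinoma cells. Cells with compound receive 40 pM IL-6 for 5 h. Values are normalised to AC90 stimulation and AC90 JAK-inhibitor controls.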

[3] = target: Glucocorticoid receptor (Homo sapiens) (UniProt P04150); assay: GR-EFC Redistribution (AID 451; calls by dose curve; further: potency means the concentration at half of the fitted maximal effect); details: CHO-K1 GR-EFC translocation, beta-gal luminescence, 2 h
Sequence of Glucocorticoid receptor (Homo sapiens) (P04150 whole entry, looked up, the tested form may be a part): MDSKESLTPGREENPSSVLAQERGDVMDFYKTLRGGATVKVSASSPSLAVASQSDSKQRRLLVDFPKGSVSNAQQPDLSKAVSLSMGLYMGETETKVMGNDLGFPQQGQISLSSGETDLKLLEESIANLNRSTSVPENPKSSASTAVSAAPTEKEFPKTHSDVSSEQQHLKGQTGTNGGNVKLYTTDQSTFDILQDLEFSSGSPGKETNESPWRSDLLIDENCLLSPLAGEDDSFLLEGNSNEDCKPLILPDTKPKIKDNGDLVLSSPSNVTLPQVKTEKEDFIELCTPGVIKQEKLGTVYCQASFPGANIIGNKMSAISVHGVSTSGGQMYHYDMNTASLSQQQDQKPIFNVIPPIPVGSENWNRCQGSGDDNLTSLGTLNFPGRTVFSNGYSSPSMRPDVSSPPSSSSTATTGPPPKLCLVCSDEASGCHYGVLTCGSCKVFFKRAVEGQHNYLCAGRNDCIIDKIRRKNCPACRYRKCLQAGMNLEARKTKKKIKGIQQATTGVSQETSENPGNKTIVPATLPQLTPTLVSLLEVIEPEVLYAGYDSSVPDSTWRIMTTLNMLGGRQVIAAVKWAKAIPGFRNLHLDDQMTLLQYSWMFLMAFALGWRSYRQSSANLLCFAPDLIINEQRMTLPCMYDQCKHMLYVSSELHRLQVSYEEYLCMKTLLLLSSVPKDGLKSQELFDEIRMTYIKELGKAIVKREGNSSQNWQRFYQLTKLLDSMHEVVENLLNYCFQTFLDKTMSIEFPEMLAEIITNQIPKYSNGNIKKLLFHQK
How it was run: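 CHO-K1 cells expressing nuclear EA and GR-ED fragments of b-gal; compounds titrated up to 46 uM final, 2 h at 37 C. GR nuclear translocation read as complemented b-gal luminescence after 1 h RT detection.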

[4] = target: 3',5'-cyclic-AMP phosphodiesterase 4B (Homo sapiens) (UniProt Q07343); assay: qHTS Assay for Inhibitors of PDE-IV (AID 607; active means well fitted activation curve with a large enough effect in the main read-out, with a control signal flat, not every such curve was filed as active)
Sequence of 3',5'-cyclic-AMP phosphodiesterase 4B (Homo sapiens) (Q07343 whole entry, looked up): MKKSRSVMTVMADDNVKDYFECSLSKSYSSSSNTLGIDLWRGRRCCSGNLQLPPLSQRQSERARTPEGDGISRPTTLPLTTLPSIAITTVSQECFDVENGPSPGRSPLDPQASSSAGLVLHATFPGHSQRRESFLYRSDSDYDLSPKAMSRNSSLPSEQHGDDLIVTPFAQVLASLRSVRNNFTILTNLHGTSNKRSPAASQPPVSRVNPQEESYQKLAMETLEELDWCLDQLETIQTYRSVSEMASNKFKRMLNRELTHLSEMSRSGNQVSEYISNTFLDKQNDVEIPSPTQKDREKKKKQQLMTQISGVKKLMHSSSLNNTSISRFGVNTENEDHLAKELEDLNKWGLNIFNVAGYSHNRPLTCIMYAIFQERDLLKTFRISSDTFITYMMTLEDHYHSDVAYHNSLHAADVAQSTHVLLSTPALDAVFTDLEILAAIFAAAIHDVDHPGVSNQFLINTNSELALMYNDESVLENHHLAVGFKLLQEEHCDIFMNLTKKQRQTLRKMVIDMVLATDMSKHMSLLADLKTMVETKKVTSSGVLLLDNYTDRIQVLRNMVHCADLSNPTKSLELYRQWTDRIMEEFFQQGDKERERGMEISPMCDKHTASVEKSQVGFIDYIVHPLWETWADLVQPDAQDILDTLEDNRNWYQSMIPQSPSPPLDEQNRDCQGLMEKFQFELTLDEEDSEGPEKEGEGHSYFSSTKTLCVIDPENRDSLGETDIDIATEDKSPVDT
How it was run: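 Cell-based read-out of cAMP via a modified cyclic nucleotide-gated channel and membrane potential dye (535/590 nm) in HEK293 cells expressing PDE4 endogenously. Compounds tested up to 22.9 uM final; 100 uM RO 20-1724 reference.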

[5] = qHTS Assay for Lipid Storage Modulators (AID 1519; calls by dose curve); details: Drosophila S3 cells, BODIPY lipid droplet/cell ratio, laser cytometry, cells loaded with oleic acid; for activity change, negative = inhibition: at 25.7 µM (top of the series)
How it was run: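 Cells seeded at 5,000 per well were treated with compounds over a concentration series and loaded with oleic acid (400 uM, as added). Lipid droplet fluorescence (488 nm excitation, 500-530 nm channel) was read by laser-scanning cytometry and normalized to 20 uM Triacsin C.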

[6] = target: Ubiquitin carboxyl-terminal hydrolase 1 (Homo sapiens) (UniProt O94782); assay: Inhibitors of USP1/UAF1: Pilot qHTS (AID 504865);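 further: rhodamine fluorescence freed from ubiquitin-rhodamine substrate followed over time; top concentration of the series differs between compounds; nearly all actives have a fitted effect of over 35% in size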
Sequence of Ubiquitin carboxyl-terminal hydrolase 1 (Homo sapiens) (O94782 whole entry, looked up): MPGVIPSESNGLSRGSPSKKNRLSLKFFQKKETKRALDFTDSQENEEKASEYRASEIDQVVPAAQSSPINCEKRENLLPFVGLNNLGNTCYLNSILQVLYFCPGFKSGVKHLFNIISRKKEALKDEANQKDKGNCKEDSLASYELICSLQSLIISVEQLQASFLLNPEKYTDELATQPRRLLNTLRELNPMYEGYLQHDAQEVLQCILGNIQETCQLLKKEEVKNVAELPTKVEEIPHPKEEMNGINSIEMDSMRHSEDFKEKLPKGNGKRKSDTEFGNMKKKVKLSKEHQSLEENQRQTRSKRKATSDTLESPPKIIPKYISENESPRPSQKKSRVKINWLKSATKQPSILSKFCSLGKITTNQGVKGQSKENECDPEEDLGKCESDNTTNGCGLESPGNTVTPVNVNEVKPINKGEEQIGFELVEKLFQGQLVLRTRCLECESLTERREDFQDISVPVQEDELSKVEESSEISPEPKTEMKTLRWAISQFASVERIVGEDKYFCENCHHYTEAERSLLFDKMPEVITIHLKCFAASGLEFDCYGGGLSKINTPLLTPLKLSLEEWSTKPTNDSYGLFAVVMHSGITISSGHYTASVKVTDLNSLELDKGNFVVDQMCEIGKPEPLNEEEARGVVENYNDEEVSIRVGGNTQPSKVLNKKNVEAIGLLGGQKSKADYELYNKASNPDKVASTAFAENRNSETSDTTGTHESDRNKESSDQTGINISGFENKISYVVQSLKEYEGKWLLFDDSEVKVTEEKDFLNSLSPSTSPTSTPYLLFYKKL
How it was run: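 Kinetic fluorescence assay: 1nM USP1/UAF1, 15 min compound preincubation, then 150nM Ub-Rho; 480/540 nm.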

[7] = NFAT Signaling Pathway (AID 444; active means well fitted curve in either direction with a large enough effect, not every such curve was filed as active;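 further: carbachol stimulus at about its EC50 of 1 µM final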); details: Jurkat NFAT-bla M1, carbachol, beta-lactamase ratio, 5 h; at 17.2 µM (top of the series) unless noted
How it was run: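 Jurkat cells with NFAT-driven β-lactamase reporter and co-expressed M1 receptor, stimulated with carbachol (final 1 uM, ~EC50), compound titration, 5 h at 37 °C. CCF4 loaded 1 h at RT; 460/530 nm ratio gave %activity and AC50.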

[8] = target: Glucocorticoid receptor (Homo sapiens) (UniProt P04150); assay: GR-GFP Redistribution (AID 450;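 active means compounds whose dose series gives a full or clear partial fitted curve of increased nuclear translocation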; further: potency means the concentration at half of the fitted maximal effect); details: U2OS GR-GFP nuclear translocation, laser cytometry, 2 h
[9] = target: Luciferin 4-monooxygenase (Photinus pyralis) (UniProt P08659); assay: Biochemical firefly luciferase enzyme assay for NPC (AID 624030);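 further: purified P. pyralis luciferase at 10 nM with luciferin and ATP substrate; nearly all actives have a fitted effect of over 70% in size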
Sequence of Luciferin 4-monooxygenase (Photinus pyralis) (P08659 whole entry, looked up): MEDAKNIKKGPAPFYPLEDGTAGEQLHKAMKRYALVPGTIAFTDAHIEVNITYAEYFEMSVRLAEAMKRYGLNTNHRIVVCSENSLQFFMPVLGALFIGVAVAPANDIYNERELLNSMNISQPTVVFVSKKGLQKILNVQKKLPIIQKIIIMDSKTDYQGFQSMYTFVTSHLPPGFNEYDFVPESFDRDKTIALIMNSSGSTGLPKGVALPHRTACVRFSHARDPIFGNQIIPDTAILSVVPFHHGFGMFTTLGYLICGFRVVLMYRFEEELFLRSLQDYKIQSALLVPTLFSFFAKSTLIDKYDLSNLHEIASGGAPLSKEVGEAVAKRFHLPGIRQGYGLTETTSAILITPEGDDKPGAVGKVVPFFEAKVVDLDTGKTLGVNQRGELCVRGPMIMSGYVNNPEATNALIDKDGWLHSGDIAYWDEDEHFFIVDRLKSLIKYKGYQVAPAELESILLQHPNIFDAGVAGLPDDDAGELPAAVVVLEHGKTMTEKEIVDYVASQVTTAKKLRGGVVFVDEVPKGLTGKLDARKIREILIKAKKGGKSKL
How it was run: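 Purified P. pyralis luciferase at 10 nM in 50 mM Tris Acetate (final), luminescence read within 5 minutes of enzyme addition to compounds. Activity normalised to PTC124 versus DMSO; concentration-response curves classed by r2, magnitude and activity.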

[10] = S16 Schwann cell viability assay (CellTiter-Glo assay) (AID 624031);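 further: native untransfected S16 rat Schwann cells; cellular ATP luminescence as a viability measure; nearly all actives have a fitted effect of over 70% in size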
How it was run: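 Parental S16 cells, 24 h compound, 37 °C. ATP-luminescence viability; DMSO = 0% activity, empty wells as reference; curves classified by fit quality and efficacy.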

[11] = qHTS profiling for inhibitors of Plasmodium falciparum proliferation (AID 504749); further: potency means the concentration at half of the fitted maximal effect; on all read-outs here: nearly all actives have a fitted effect of over 60% in size; details: P. falciparum in erythrocytes, SYBR Green DNA, 72 h; for activity, negative = inhibition: at 12.8 µM (top of the series)
How it was run: (§1)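 Each compound contacts P. falciparum-infected red blood cells for 72 h at 37 C; lysis buffer (Tris, EDTA, saponin, Triton X, SYBR Green I) is added and fluorescence measured next morning; values normalized to controls.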

C2A = assay: as above; details: P. falciparum in erythrocytes, SYBR Green DNA, 72 h; series mostly up to 12.8 µM
How it was run: as §1

CP191 = assay: as above; details: P. falciparum in erythrocytes, SYBR Green DNA, 72 h; series mostly up to 12.8 µM
How it was run: as §1

CP247 = assay: as above; details: P. falciparum in erythrocytes, SYBR Green DNA, 72 h; series mostly up to 12.8 µM
How it was run: as §1

CP250 = assay: as above; details: P. falciparum in erythrocytes, SYBR Green DNA, 72 h; series mostly up to 12.8 µM
How it was run: as §1

CP256 = assay: as above; details: P. falciparum in erythrocytes, SYBR Green DNA, 72 h; series mostly up to 12.8 µM
How it was run: as §1

FAB9 = assay: as above; details: P. falciparum in erythrocytes, SYBR Green DNA, 72 h; series mostly up to 12.8 µM
How it was run: as §1

JCK = assay: as above; details: P. falciparum in erythrocytes, SYBR Green DNA, 72 h; series mostly up to 12.8 µM
How it was run: as §1

PC49 = assay: as above; details: P. falciparum in erythrocytes, SYBR Green DNA, 72 h; series mostly up to 12.8 µM
How it was run: as §1

[12] = target: Mitogen-activated protein kinase 10 (Mus musculus) (UniProt Q61831); assay: JNK3 AlphaScreen Assay (AID 530; active means well fitted curve in either direction with a large enough effect, not every such curve was filed as active;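 further: kinase came from lysate of stimulated human HepG2 cells; signal reports phosphorylation of biotinylated GST-cJun 1-79 at Ser73 with 10 µM ATP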)
How it was run: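 Activity was read by AlphaScreen after JNK3-containing HepG2 lysate (cytokine pre-activated) phosphorylated biotinylated GST-cJun with 10 uM ATP at room temperature. Phospho-Ser73 cJun antibody with Protein-A acceptor beads provided detection.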

[13] = measured here: cell count channel max response
[14] = measured here: lipid channel max response

In the case of `C#C[C@@]1(O)CC[C@@H]2[C@@H]3CCC4=CC(=O)CC[C@@H]4[C@H]3CC[C@]21CC`, the outcome [1] is reported as “inactive”, the outcome [2] is reported as “inactive” and the Potency [3] is reported as > 20.6 µM (inactive). The outcome [4] was “inactive”, the activity change, negative = inhibition [5] was -1.97% (inactive) and the max response [5, 13] was -10.3%. The max response [5, 14] was -10.4% and the Potency [6] was “inactive”.

For `C1CCN2C[C@@H]3C[C@@H](CN4CCCC[C@H]34)[C@H]2C1`, the outcome [1] was “inactive”, the activity change, negative = inhibition [7] was -16.7% (inactive) and the outcome [2] was “inactive”. For the same compound, the Potency [8] was > 20.6 µM (inactive) and > 46 µM (inactive), the Potency [3] was > 20.6 µM (inactive) and > 46 µM (inactive) and the outcome [4] was “inactive”. For the same compound, the activity change, negative = inhibition [5] was -1.82% (inactive), the max response [5, 13] was -3.93% and the max response [5, 14] was -5.58%. The Potency [6] was “inactive”, the Potency [9] was “inactive” and the outcome [10] was “inactive”. The activity, negative = inhibition ([11]; parasite line A) was 5.24% (inactive), the activity, negative = inhibition ([11]; parasite line B) was 14.7% (inactive) and the Potency (C2A) was “inactive”. For the same compound, the Potency (CP191) was “inactive”, the Potency (CP247) was “inactive” and the Potency (CP250) was “inactive”. For the same compound, the Potency (CP256) was “inactive”, the Potency (FAB9) was “inactive” and the Potency (JCK) was “inactive”. The Potency (PC49) was “inactive”.

In the case of `CC(=O)CC(=O)[C@@]1(O)CC[C@@H]2[C@@H]3C=C(C)C4=CC(=O)CC[C@@H]4[C@H]3CC[C@]21C`, the outcome [1] is reported as “inactive”, the outcome [2] is reported as “inactive” and the Potency [3] is reported as > 20.6 µM (inactive). The Potency [12] was “inactive”, the outcome [4] was “inactive” and the activity change, negative = inhibition [5] was -4.61% (inactive). It also gave a max response [5, 13] of -16.2% and a max response [5, 14] of -21%.

For `CC(=O)OCC(=O)[C@@]1(O)[C@H](C)C[C@@H]2[C@H]3CCC4=CC(=O)C=C[C@]4(C)[C@]3(F)[C@@H](O)C[C@@]21C`, the outcome [1] was “inactive”, the outcome [2] was “inactive” and the Potency [12] was “inactive”. The outcome [4] was “inactive”, the activity change, negative = inhibition [5] was -3.21% (inactive) and the max response [5, 13] was -15.2%. The max response [5, 14] was -18.5%, the Potency [6] was “inactive” and the Potency [9] was “inactive”. For the same compound, the outcome [10] was “inactive”, the activity, negative = inhibition ([11]; parasite line A) was 0.4% (inactive) and the activity, negative = inhibition ([11]; parasite line B) was -1.7% (inactive). The Potency (C2A) was “inactive”, the Potency (CP191) was “inactive” and the Potency (CP247) was “inactive”. For the same compound, the Potency (CP250) was “inactive”, the Potency (CP256) was “inactive” and the Potency (FAB9) was “inactive”. For the same compound, the Potency (JCK) was “inactive” and the Potency (PC49) was “inactive”.

For `C[C@@]12CC[C@H]3[C@@H](CCC4=CC(=O)CC[C@]43C)[C@H]1CC[C@H]2C(=O)CO`, the outcome [1] was “inactive”, the outcome [2] was “inactive” and the Potency [3] was > 20.6 µM (inactive). For the same compound, the Potency [12] was “inactive”, the outcome [4] was “inactive” and the activity change, negative = inhibition [5] was -5.79% (inactive). For the same compound, the max response [5, 13] was -3.01%, the max response [5, 14] was -9.53% and the Potency [9] was “inactive”. The outcome [10] was “inactive”, the activity, negative = inhibition ([11]; parasite line B) was 3.27% (inactive) and the Potency ([11]; parasite line A) was 4.47 µM (active). For the same compound, the Potency (C2A) was “inactive”, the Potency (CP191) was “inactive” and the Potency (CP250) was “inactive”. The Potency (CP256) was “inactive”, the Potency (FAB9) was “inactive” and the Potency (JCK) was “inactive”. The Potency (PC49) was “inactive”.

For `CN(C)c1ccc(O)c2c1C[C@H]1C[C@H]3[C@@H](N(C)C)C(=O)C(C(N)=O)=C(O)[C@]3(O)C(=O)C1=C2O`, the outcome [1] was “inactive”, the activity change, negative = inhibition [7] was 12.2% (inactive) and the outcome [2] was “inactive”. For the same compound, the Potency [8] was > 20.6 µM (inactive), the Potency [3] was > 20.6 µM (inactive) and the Potency [12] was “inactive”. For the same compound, the outcome [4] was “inactive”, the activity change, negative = inhibition [5] was -0.929% (inactive) and the max response [5, 13] was 2.32%. For the same compound, the max response [5, 14] was 0.719%.

In the case of `CN(C)/N=N\c1nc[nH]c1C(N)=O`, the outcome [1] is reported as “inactive”, the activity change, negative = inhibition [7] is reported as 3.5% (inactive) and the outcome [2] is reported as “inactive”. The Potency [8] was > 20.6 µM (inactive), the Potency [3] was > 20.6 µM (inactive) and the outcome [4] was “inactive”. The activity change, negative = inhibition [5] was 0.337% (inactive), the max response [5, 13] was 10.1% and the max response [5, 14] was 7.48%. The Potency [6] was “inactive”.
